A short description of assay [1]: qHTS assay to identify small molecule antagonists of the glucocorticoid receptor (GR) signaling pathway - cell viability counter screen (AID 720693). Also: nearly all actives have a fitted effect of over 55% in size.
A short description of assay [2]: qHTS assay for identifying genotoxic compounds that show differential cytotoxicity against isogenic chicken DT40 cell lines with known DNA damage response pathways - wild type cell line (AID 743012). Also: nearly all actives have a fitted effect of over 60% in size. Also: potency is read from the fitted curve at half-maximal effect. The gist of the method: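 Endpoint: CellTiter-Glo luminescence, 30 min RT. Cells: wild type DT40, 300/well. Exposure: compounds in DMSO, 40 h, 37 C/5% CO2, after ~0.5 h pre-incubation.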
(In general: In qHTS, concentration-response curves come from the screen itself.)

The nature of assay [3]: qHTS assay for identifying genotoxic compounds that show differential cytotoxicity against isogenic chicken DT40 cell lines with known DNA damage response pathways - Rev3 mutant cell line (AID 743014). Also: nearly all actives have a fitted effect of over 55% in size. Also: potency is read from the fitted curve at half-maximal effect.
A short description of assay [4]: qHTS assay for identifying genotoxic compounds that show differential cytotoxicity against isogenic chicken DT40 cell lines with known DNA damage response pathways - Rad54/Ku70 mutant cell line (AID 743015). Also: nearly all actives have a fitted effect of over 60% in size. Also: potency is read from the fitted curve at half-maximal effect.
Assay [5] concerns the target Androgen receptor (Homo sapiens) (UniProt P10275). The assay can be described thus: qHTS assay to identify small molecule antagonists of the androgen receptor (AR) signaling pathway (AID 743035; active = well fitted inhibition curve with a large enough effect in the signal ratio in the repeat runs, not every such curve was filed as active; the % refers to the signal ratio). The gist of the method:
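R1881 agonist challenge of a HEK293 UAS-beta-lactamase AR reporter line in the presence of compound (16 h, 37C); signal taken as FRET fluorescence after 2 h with LiveBLAzer B/G substrate at room temperature.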

For assay [6] the target is unchanged. The assay can be described thus: qHTS assay to identify small molecule agonists of the androgen receptor (AR) signaling pathway (AID 743036; active = well fitted activation curve with a large enough effect in the signal ratio in the repeat runs, with a control signal flat, not every such curve was filed as active; the % refers to the signal ratio). The gist of the method:
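Reporter line: GeneBLAzer AR-UAS-bla-GripTite (HEK293). Steps: plate cells, 4 h rest, add compounds, 16 h at 37C, add LiveBLAzer B/G substrate, 2 h at RT, read fluorescence.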

Assay [7] has the same target. The experiment in a line: qHTS assay to identify small molecule agonists of the androgen receptor (AR) signaling pathway using the MDA cell line (AID 743040; also: nearly all actives have a fitted effect of over 20% in size). The gist of the method: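 Luciferase agonist assay: 16 h compound exposure at 37C without CO2 in MDA-kb2 AR-luc cells, whose MMTV promoter responds to both AR and GR. Luminescence measured after 30 min room-temperature incubation with ONE-Glo.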

Assay [8] in a line: qHTS assay to identify small molecule antagonists of the androgen receptor (AR) signaling pathway using the MDA cell line - cell viability counter screen (AID 743041; also: nearly all actives have a fitted effect of over 45% in size). The gist of the method:
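Viability read by CellTiter-Fluor fluorescence in the same wells as the antagonist screen, added after 15.5 h of a 16 h, 37C exposure. Human breast carcinoma MDA-kb2 AR-luc cells, compounds co-dosed with agonist R1881.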

The target in assay [9] is Androgen receptor (Homo sapiens) (UniProt P10275). The assay can be described thus: qHTS assay to identify small molecule antagonists of the androgen receptor (AR) signaling pathway using the MDA cell line (AID 743042; also: nearly all actives have a fitted effect of over 55% in size). The gist of the method:
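Antagonist mode: compounds plus R1881 agonist added to MDA-kb2 AR-luc cells, incubated 16 h at 37C. Luciferase reporter luminescence quantified, with multiplexed CellTiter-Fluor readout for cell viability.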

The nature of assay [10]: qHTS assay to identify small molecule antagonists of the androgen receptor (AR) signaling pathway - cell viability counter screen (AID 743033; also: nearly all actives have a fitted effect of over 45% in size).

Structures are written as SMILES. Values joined by “and” are separate entries in the source; they are usually repeats but may differ in a detail not shown here. Identical values can stand only once. Results filed as inconclusive are left out. Active and inactive are the calls of the source. Unless noted, calls follow the shape of the dose curve; as a rule, active = well fitted curve in the direction sought with a large enough effect in the repeat runs; inconclusive = weak or mixed curves; inactive = no such curve, though single readings can be large; an effect the other way counts as inactive or inconclusive.

Androgen receptor (Homo sapiens), sequence (P10275 whole entry, looked up): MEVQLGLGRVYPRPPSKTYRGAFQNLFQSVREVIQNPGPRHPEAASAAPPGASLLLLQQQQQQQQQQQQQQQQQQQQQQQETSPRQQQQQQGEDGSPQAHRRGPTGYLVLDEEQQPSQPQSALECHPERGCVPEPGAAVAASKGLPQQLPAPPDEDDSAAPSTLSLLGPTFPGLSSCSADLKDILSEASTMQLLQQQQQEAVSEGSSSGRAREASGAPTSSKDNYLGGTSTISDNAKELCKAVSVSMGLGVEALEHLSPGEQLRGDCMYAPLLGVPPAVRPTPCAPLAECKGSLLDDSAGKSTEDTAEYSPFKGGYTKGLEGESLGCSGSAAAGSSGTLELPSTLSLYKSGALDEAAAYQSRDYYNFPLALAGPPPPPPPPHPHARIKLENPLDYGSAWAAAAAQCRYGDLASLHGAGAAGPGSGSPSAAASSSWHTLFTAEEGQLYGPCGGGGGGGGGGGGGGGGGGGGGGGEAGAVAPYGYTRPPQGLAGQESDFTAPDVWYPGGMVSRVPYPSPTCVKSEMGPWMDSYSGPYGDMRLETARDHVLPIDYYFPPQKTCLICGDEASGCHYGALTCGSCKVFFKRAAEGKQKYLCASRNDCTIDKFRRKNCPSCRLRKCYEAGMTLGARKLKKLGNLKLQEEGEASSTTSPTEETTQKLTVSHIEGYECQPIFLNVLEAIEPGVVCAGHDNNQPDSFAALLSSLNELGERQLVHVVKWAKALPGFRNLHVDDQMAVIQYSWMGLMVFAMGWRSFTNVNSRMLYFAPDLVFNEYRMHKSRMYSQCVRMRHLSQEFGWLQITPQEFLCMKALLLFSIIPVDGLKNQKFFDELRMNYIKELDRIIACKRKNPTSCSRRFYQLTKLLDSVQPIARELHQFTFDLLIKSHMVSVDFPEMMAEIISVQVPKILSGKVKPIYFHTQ

On to `c1ccc(SCCSc2ccccc2)cc1`, for which the call in assay [1], in assay [6] and in [9] was inactive. The Potency entry in [2], in assay [3], in [4], in [5], in assay [7] and in [8] was “inactive” throughout.
On to `NS(=O)(=O)c1cc(C2(O)NC(=O)c3ccccc32)ccc1Cl` (configuration not stated), for which the compound was classed as inactive in assay [1] and in assay [10]. The Potency entry in assay [2], in [3], in assay [4] and in assay [8] was “inactive” throughout.
In the case of `CC(C)[N+](C)(C)CC(O)COc1cccc2ccccc12` (configuration not stated), the compound was called inactive in [1] and in assay [10]. The Potency result in assay [2], in assay [3], in assay [4] and in assay [8] was “inactive” each time.
As for `Nc1[nH]c(=O)ncc1F`, the outcome in assay [1] and in assay [10] was inactive. Moreover, the Potency result in assay [2], in [3], in assay [4] and in [8] was “inactive” throughout.
As for `C=C(C)C1CC=C(C)C(O)C1` (configuration not stated), the call in [1] and in [10] was inactive. Besides, the Potency entry in assay [2], in assay [3], in assay [4] and in assay [8] was “inactive” each time.
On to `OC/C=C/c1ccccc1`, for which the result in assay [1] and in [10] was inactive. The Potency entry in assay [2], in assay [3], in [4] and in [8] was “inactive” throughout.
Take `CCCCC1CCCCC(=O)O1` (configuration not stated): the compound was classed as inactive in [1] and in [10]. Besides, the Potency entry in [2], in assay [3], in assay [4] and in assay [8] was “inactive” each time.
`CO[Si](CCCNCCC[Si](OC)(OC)OC)(OC)OC`: the compound was classed as inactive in assay [1] and in assay [10]. The Potency result in [2], in assay [3], in assay [4] and in assay [8] was “inactive” throughout.
`COCc1ccc(COC)cc1`: the call in assay [1] and in assay [10] was inactive. Besides, the Potency entry in assay [2], in assay [3], in assay [4] and in [8] was “inactive” each time.
On to `COC(=O)CCCCCCCCC(=O)OC`, for which the compound was classed as inactive in [1] and in [10]. For the same compound, the Potency entry in [2], in assay [3], in assay [4] and in assay [8] was “inactive” throughout.
With `CC12CCC(CC1=O)C2(C)C` (configuration not stated), the compound was called inactive in [1] and in assay [10]. For the same compound, the Potency entry in [2], in assay [3], in [4] and in assay [8] was “inactive” in each case.
In the case of `C=C(C)C(=O)OCCCCCCCCCCCCCCCCCC`, the call in [1] and in assay [10] was inactive. Besides, the Potency result in assay [2], in [3], in [4] and in [8] was “inactive” in each case.
For `N#CCN(CC#N)CCN(CC#N)CC#N`, the outcome in [1] and in assay [10] was inactive. Further, the Potency entry in assay [2], in [3], in assay [4] and in [8] was “inactive” throughout.
For `CC(=O)c1ccc(C)cc1`, the outcome in [1] and in [10] was inactive. Also, the Potency entry in [2], in [3], in assay [4] and in [8] was “inactive” in each case.
`CC(C)(C)N(CCO)CCO`: the result in assay [1] and in [10] was inactive. The Potency entry in assay [2], in assay [3], in assay [4] and in assay [8] was “inactive” throughout.
For `CCCCc1ccc2cccc(S(=O)(=O)O)c2c1`, the result in [1], in assay [10], in [6] and in assay [9] was inactive. The Potency result in [2], in [3], in assay [5], in [7] and in assay [8] was “inactive” in each case.
Consider `CC(C)(C)CC(C)(C)N`, for which the call in assay [1] was inactive. For the same compound, the Potency result in assay [2], in [3], in assay [4] and in assay [8] was “inactive” in each case.
As to `OCCCCCCO`, the call in [1] was inactive. The Potency result in [2], in [3], in [4] and in assay [8] was “inactive” in each case.
Take `C[C@H](O)C(=O)Nc1c(I)c(C(=O)NC(CO)CO)c(I)c(C(=O)NC(CO)CO)c1I`: in assay [1], the outcome was inactive. For the same compound, the Potency entry in assay [2], in [3], in [4] and in assay [8] was “inactive” throughout.
Consider `CCCCOCC(C)OCC(C)O` (configuration not stated), for which the compound was classed as inactive in assay [1]. Further, the Potency result in [2], in [3], in assay [4] and in [8] was “inactive” throughout.
As to `COC(=O)[C@H]1[C@H]2C[C@@H]3c4[nH]c5cc(OC)ccc5c4CCN3C[C@H]2C[C@@H](OC(=O)COc2ccc(OC)cc2)[C@@H]1OC`, the result in [1] was inactive. In addition, the Potency was 21.1 µM (active) in assay [2], 33.5 µM (active) in assay [3] and 18.8 µM (active) in assay [4]. The Potency result in [8] was “inactive”.
As for `Nc1nc(F)nc2c1ncn2[C@@H]1O[C@H](CO)[C@@H](O)[C@@H]1O`, in assay [1], the result was inactive. In addition, the Potency is 841 nM (active) and 1.68 µM (active) in assay [2]; 596 nM (active) and 1.88 µM (active) in assay [3]; 1.33 µM (active) and 2.66 µM (active) in assay [4]. The Potency result in assay [8] is “inactive”.
Turning to `CCCCCC[C@@H](CCC)C(=O)O`, the call in assay [1] was inactive. The Potency entry in assay [2], in assay [3], in assay [4] and in assay [8] was “inactive” in each case.
As for `CC(=O)N[C@@H](CCC(N)=O)C(=O)O`, in [1], the outcome was inactive. Also, the Potency result in assay [2], in [3], in assay [4] and in assay [8] was “inactive” throughout.
With `CCCCCCOC(=O)CC(CC(=O)OCCCCCC)(OC(=O)CCC)C(=O)OCCCCCC`, the compound was called inactive in assay [1], in assay [10], in [6] and in assay [9]. The Potency entry in assay [2], in assay [3], in assay [7] and in assay [8] was “inactive” in each case.
Turning to `NS(=O)(=O)c1cc2c(cc1C(F)(F)F)NC(Cc1ccccc1)NS2(=O)=O` (configuration not stated), the outcome in assay [1], in assay [10], in assay [6] and in assay [9] was inactive. Further, the Potency entry in assay [2], in assay [3], in assay [5], in assay [7] and in assay [8] was “inactive” in each case.
For the compound `C/C=C1\C(=O)C[C@H]2[C@@H]3CCC4=CC(=O)CC[C@]4(C)[C@H]3CC[C@]12C`, the result in [1] was inactive. Moreover, the Potency was 18.9 µM (active) in [2], 10.7 µM (active) in assay [3] and 13.4 µM (active) in [4]. The Potency entry in assay [8] is “inactive”.
For `c1cc(CN2CCCCC2)cc(OCCCNc2nc3ccccc3s2)c1`, the compound was called inactive in [1] and in [10]. The results for the Potency in [2] and in [3] were 13.3 µM (active) and 29.8 µM (active), respectively. Also, in assay [8], the Potency result is “inactive”.
With `CC(=O)OC(C)(C)C`, the compound was classed as inactive in [1] and in assay [10]. Moreover, the Potency result in [2], in assay [3] and in assay [8] was “inactive” throughout.
`C=C[Si](OC)(OC)OC`: the compound was called inactive in assay [1]. Besides, the Potency entry in assay [2], in [3], in assay [4] and in assay [8] was “inactive” throughout.
In the case of `CCCCNc1ccccc1`, the outcome in assay [1], in assay [10] and in [9] was inactive. The Potency result in [2], in assay [3], in assay [5], in assay [7] and in [8] was “inactive” in each case.

Values taken from PubChem BioAssay (Tox21).
